Compounds with a hit are over-represented: about 11% of the library has one in this group of screens.
ALDH1A1 block = blocks purified human ALDH1A1 activity. 7.3% of 220,000 active. Purified ALDH1A1, NADH fluorescence, propionaldehyde substrate. AID 1030. Potency, µM (doses to about 75.3 µM), hits mostly inhibitors. P00352
Target sequence (P00352 whole entry, looked up): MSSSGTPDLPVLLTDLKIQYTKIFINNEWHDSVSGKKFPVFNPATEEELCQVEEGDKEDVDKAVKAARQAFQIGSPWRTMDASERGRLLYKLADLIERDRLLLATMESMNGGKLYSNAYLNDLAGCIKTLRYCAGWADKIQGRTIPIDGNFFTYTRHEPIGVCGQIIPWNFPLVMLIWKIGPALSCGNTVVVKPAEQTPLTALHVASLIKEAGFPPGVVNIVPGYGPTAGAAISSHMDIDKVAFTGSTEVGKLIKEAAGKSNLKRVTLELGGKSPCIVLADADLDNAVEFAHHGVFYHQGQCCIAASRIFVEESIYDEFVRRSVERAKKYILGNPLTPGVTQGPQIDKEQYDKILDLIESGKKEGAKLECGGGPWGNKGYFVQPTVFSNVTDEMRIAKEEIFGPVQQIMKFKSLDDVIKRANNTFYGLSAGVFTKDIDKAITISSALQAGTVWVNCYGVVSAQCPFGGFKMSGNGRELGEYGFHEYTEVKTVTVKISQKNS
PNC assembly inh = inhibitors of perinucleolar compartment assembly | activity change (PNC), negative = inhibition, % at 10 µM | 3.1% of 140,000 active | PC3M PTB-GFP, PNC prevalence imaging, 16 h; active compounds read low;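 active = readout at or below -70, meaning at least 70% loss of cells showing the perinucleolar compartment, a nuclear body marking cancer cells; inconclusive = readout between -30 and a set limit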
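Compounds are pinned in duplicate onto adhered PC3M cells stably expressing GFP-tagged PTB and incubated 16 h at 37 C. Cells are then fixed, nuclei stained with Hoechst, and PNC-positive cells counted.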
HPGD block = HPGD (human) dehydrogenase inhibition | P15428 | purified HPGD, NADH fluorescence kinetic, PGE2 substrate | Potency, µM, actives largely listed as inhibitors | 4.3% of 150,000 active | AID 894
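20 nM HPGD preincubated 15 min at room temperature with compound in 50 mM Tris-HCl pH 8, 0.01% Tween 20. Started with 1 mM NAD+ and 30 uM prostaglandin E2; NADH fluorescence (360/450 nm) read 5 times over 30-s intervals, last minus first.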
Of the large screens only hits and unclear results are named; the others gave an inactive call. Unless noted, calls come from the whole dose curve; as a rule, active = well fitted inhibition curve with a large enough effect (not every such curve was filed as active); inconclusive = small, poorly fitted or top-dose-only effect, or another doubt; inactive = no such curve, though single readings can be large or run the other way.

CC(c1ccco1)N(C(=O)c1ccccc1NS(=O)(=O)c1cc([N+](=O)[O-])ccc1Cl)c1ccccn1 (stereo unspecified)	none
COc1ccnc(-n2cccc2C#N)c1C#N	none (no result: PNC assembly inh, HPGD block)
COc1ccc(-c2cnc3ncnn3c2N)cc1	none (no result: PNC assembly inh, HPGD block)
O=C(NO)c1ccc(OC(F)F)cc1	none
CN1/C(=C\C(=S)NC(=O)c2ccc([N+](=O)[O-])cc2)C(C)(C)c2ccccc21	ALDH1A1 block 35µM
Cc1ccc(/C=c2/sc3nnc(-c4ccccc4Cl)n3c2=O)o1	ALDH1A1 block inconclusive, PNC assembly inh inconclusive
Cc1cccn2c(CN3CCCC(c4ccccc4)C3)c(C(=O)N3CCOCC3)nc12 (stereo unspecified)	none (no result: PNC assembly inh, HPGD block)
Cn1c(=O)c2c(nc(SCCCO)n2Cc2ccccc2Cl)n(C)c1=O	ALDH1A1 block inconclusive
CC(=O)c1cc(N2CCC(C(=O)O)CC2)ccc1[N+](=O)[O-]	none (no result: PNC assembly inh, HPGD block)
CSc1nncc(/C(C)=N\Nc2ccccc2)n1	ALDH1A1 block inconclusive
O=C(O)Cc1nn(Cc2ccc(Cl)cc2)c(=O)c2ccccc12	none (no result: PNC assembly inh, HPGD block)
O=C1N=C(N2CCN(c3cccc4ccccc34)CC2)S/C1=C/c1cccs1	none
O=C1CC(C(=O)O)S/C(=N\N=C\c2ccc(Br)cc2)N1 (stereo unspecified)	none (no result: PNC assembly inh, HPGD block)
Clc1ccc(-c2nnc3sc(Cc4cccs4)nn23)c(Cl)c1	ALDH1A1 block inconclusive, HPGD block inconclusive
Cn1c(N)c(C(=O)c2ccc(C#N)cc2)c(=O)n(C)c1=O	none
CC(=O)Nc1c(C(=O)N2CCOCC2)cnn1-c1ccc(C)c(C)c1	none
C#CCOC(=O)c1ccc(-n2cncn2)nc1	none
Cc1cc(Cl)ccc1OCCCC(=O)NCCN1C(=O)S/C(=C\c2cccnc2)C1=O	none
COC(=O)[C@@]1(Cc2ccc(F)cc2)[C@H]2c3cc(C(=O)N4CCCC4)n(CCCNc4ncc(C(F)(F)F)cc4Cl)c3C[C@H]2CN1C(=O)c1ccccc1	none (no result: PNC assembly inh)
O=S1(=O)CC2N=C(N(Cc3c(F)cccc3Cl)c3ccccc3F)SC2C1 (stereo unspecified)	ALDH1A1 block inconclusive
C=CCNC(=O)c1ccc2c(=O)n(CCCN3CCCC3=O)c(=S)[nH]c2c1	ALDH1A1 block 3.16µM (no result: PNC assembly inh, HPGD block)
O=C1OC(c2ccccc2)/C(=C(/O)c2ccc(Cl)cc2)C1=O (stereo unspecified)	ALDH1A1 block 37.7µM, HPGD block 35.5µM
COc1ccc(N2CCC(CNC(=O)Nc3cccc(OC)c3)C2)cc1 (stereo unspecified)	ALDH1A1 block inconclusive
CCCCn1c(SCC(=O)N2CCC(C)CC2)nc2cc(S(N)(=O)=O)ccc21	PNC assembly inh inconclusive, HPGD block 28µM
COC(=O)c1cccnc1-n1c(=O)c2cccnc2n(Cc2cccc(C(F)(F)F)c2)c1=O	none (no result: PNC assembly inh, HPGD block)
COc1ccc(NC(=O)C(c2ccc(OC)cc2)N(Cc2ccco2)C(=O)CC2NC(=O)NC2=O)cc1 (stereo unspecified)	none (no result: PNC assembly inh, HPGD block)
COc1cccc(-n2c(C)c(C(C)=O)c(C(C)=O)c2C)c1	none
O=C(c1ccc(Cl)cc1)c1c[nH]c(C(=O)C(Cl)(Cl)Cl)c1	ALDH1A1 block 8.9µM, HPGD block inconclusive
COc1ccc(-n2nc3c(c2NC(=O)C2CC2)CS(=O)C3)cc1 (stereo unspecified)	none
COc1ccccc1NC(=O)Nc1nc(-c2cccnc2)nc2ccccc12	none (no result: PNC assembly inh)
O=C(c1cn(-c2ccccc2)nc1-c1cccs1)N1CCN(c2ccc(F)cc2)CC1	ALDH1A1 block inconclusive, PNC assembly inh -109 (no result: HPGD block)
O=C(COC(=O)/C=C/c1ccco1)NCc1ccc2c(c1)OCO2	none (no result: PNC assembly inh, HPGD block)
CN(C)c1ccc(C2N(C(=O)N3CCOCC3)CCN2S(=O)(=O)c2ccccc2)cc1 (stereo unspecified)	ALDH1A1 block 1µM
CCCC(=O)Nc1nc(-c2ccc3c(c2)CCN3S(C)(=O)=O)cs1	ALDH1A1 block inconclusive
Cc1nn(Cc2ccccc2)c(C)c1/C=N/NC(=O)c1cccnc1	PNC assembly inh inconclusive, HPGD block 31.6µM
CC(C)=CC(=O)Nc1nnc(C)s1	PNC assembly inh -108
COc1ccc(C(CC(=O)c2ccccc2)CC(=O)c2ccccc2)cc1OC	none (no result: PNC assembly inh, HPGD block)
COc1ccc(CN(C)CC(=O)Nc2ccc(Cl)cc2C(F)(F)F)c(OC)c1	ALDH1A1 block inconclusive
C=CCSc1ncc(C#N)c(N)n1	none
CCc1ccc(C2CC(=O)N3CN(c4ccccc4)CSC3=C2C#N)cc1 (stereo unspecified)	ALDH1A1 block 10µM, HPGD block 7.9µM
CCOC(=O)c1ccc2c(c1)C1C=CCC1C(C(=O)O)N2 (stereo unspecified)	ALDH1A1 block 18µM, HPGD block 16µM
COc1cccc(C(=O)COc2ccc3c(C)c(Cc4ccccc4)c(=O)oc3c2C)c1	PNC assembly inh -100.5
COc1ccc(N2CCCn3c2nc2c3c(=O)n(CCc3ccccc3)c(=O)n2C)cc1	ALDH1A1 block inconclusive
NNC(=O)c1cccc(COc2ccc(Br)cc2)c1	ALDH1A1 block 0.631µM, PNC assembly inh inconclusive
CN(C)c1ccc(C=NCCC2(O)CCOC(C)(C)C2)cc1 (stereo unspecified)	ALDH1A1 block 0.562µM
O=C(CSc1oc(-c2ccccc2)nc1S(=O)(=O)c1ccc(F)cc1)NCC1CCCO1 (stereo unspecified)	ALDH1A1 block inconclusive, PNC assembly inh -100, HPGD block inconclusive
COc1cc(C)c(NC(=S)Nc2ccc(C)c(Cl)c2)cc1OC	ALDH1A1 block inconclusive
COc1ccc(/C=C2/SC(=O)N(CC(=O)Nc3cc(C)on3)C2=O)cc1OC	none
N#CCSc1nnc(Cc2ccc3c(c2)OCO3)o1	none
Cc1sc(N/N=C/c2cccs2)nc1-c1ccccc1	none
O=C(c1ccccc1)c1ccc(OCCOCCN2CCN(Cc3ccccc3)CC2)cc1	ALDH1A1 block 18µM (no result: PNC assembly inh, HPGD block)
CCCCCn1ccc(=N)cc1	ALDH1A1 block inconclusive, PNC assembly inh -84
CCOC(=O)c1sc(Nc2ccccc2)nc1C	HPGD block inconclusive
CC(C)NS(=O)(=O)c1ccc(NC(=S)NC(=O)c2ccc(-c3ccccc3)cc2)cc1	ALDH1A1 block 11µM
CN(C)S(=O)(=O)c1ccc(NC(=O)/C=C/c2ccccc2Cl)cc1	ALDH1A1 block inconclusive
Cc1ccc2cc(CCNC(=O)c3ccc(C)c([N+](=O)[O-])c3)c(=O)[nH]c2c1	none
NSc1nc(N)c2nc(-c3ccccc3)c(-c3ccccc3)nc2n1	ALDH1A1 block 14.1µM (no result: PNC assembly inh, HPGD block)
Cc1c(C(=O)N2CCCCCC2)nnn1-c1nonc1N	ALDH1A1 block 11µM, HPGD block 32µM
Cc1nc2ccccn2c(=O)c1CCN1CCC(C(=O)c2ccc(F)cc2)CC1	HPGD block inconclusive
CCCCCCCCSc1nnc(CSc2nc3nc(C)cc(C)n3n2)o1	none
Clc1ccc(N2CCN(c3cnc4ccccc4n3)CC2)cc1	none
O=C(NCc1ccc(Cl)cc1)c1cnn2ccccc12	ALDH1A1 block inconclusive
